mHTT-CaM PPI inh: mHTT-calmodulin interaction abrogation. 190,000 tested, 3.6% active. P42858. inhibition, % at 15 µM. AID 1671202. AlphaScreen His-mHTT/GST-CaM binding, luminescence;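 note: 0% = both proteins with DMSO and 100% = one protein alone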
Target sequence (P42858 whole entry, looked up, stated change not applied): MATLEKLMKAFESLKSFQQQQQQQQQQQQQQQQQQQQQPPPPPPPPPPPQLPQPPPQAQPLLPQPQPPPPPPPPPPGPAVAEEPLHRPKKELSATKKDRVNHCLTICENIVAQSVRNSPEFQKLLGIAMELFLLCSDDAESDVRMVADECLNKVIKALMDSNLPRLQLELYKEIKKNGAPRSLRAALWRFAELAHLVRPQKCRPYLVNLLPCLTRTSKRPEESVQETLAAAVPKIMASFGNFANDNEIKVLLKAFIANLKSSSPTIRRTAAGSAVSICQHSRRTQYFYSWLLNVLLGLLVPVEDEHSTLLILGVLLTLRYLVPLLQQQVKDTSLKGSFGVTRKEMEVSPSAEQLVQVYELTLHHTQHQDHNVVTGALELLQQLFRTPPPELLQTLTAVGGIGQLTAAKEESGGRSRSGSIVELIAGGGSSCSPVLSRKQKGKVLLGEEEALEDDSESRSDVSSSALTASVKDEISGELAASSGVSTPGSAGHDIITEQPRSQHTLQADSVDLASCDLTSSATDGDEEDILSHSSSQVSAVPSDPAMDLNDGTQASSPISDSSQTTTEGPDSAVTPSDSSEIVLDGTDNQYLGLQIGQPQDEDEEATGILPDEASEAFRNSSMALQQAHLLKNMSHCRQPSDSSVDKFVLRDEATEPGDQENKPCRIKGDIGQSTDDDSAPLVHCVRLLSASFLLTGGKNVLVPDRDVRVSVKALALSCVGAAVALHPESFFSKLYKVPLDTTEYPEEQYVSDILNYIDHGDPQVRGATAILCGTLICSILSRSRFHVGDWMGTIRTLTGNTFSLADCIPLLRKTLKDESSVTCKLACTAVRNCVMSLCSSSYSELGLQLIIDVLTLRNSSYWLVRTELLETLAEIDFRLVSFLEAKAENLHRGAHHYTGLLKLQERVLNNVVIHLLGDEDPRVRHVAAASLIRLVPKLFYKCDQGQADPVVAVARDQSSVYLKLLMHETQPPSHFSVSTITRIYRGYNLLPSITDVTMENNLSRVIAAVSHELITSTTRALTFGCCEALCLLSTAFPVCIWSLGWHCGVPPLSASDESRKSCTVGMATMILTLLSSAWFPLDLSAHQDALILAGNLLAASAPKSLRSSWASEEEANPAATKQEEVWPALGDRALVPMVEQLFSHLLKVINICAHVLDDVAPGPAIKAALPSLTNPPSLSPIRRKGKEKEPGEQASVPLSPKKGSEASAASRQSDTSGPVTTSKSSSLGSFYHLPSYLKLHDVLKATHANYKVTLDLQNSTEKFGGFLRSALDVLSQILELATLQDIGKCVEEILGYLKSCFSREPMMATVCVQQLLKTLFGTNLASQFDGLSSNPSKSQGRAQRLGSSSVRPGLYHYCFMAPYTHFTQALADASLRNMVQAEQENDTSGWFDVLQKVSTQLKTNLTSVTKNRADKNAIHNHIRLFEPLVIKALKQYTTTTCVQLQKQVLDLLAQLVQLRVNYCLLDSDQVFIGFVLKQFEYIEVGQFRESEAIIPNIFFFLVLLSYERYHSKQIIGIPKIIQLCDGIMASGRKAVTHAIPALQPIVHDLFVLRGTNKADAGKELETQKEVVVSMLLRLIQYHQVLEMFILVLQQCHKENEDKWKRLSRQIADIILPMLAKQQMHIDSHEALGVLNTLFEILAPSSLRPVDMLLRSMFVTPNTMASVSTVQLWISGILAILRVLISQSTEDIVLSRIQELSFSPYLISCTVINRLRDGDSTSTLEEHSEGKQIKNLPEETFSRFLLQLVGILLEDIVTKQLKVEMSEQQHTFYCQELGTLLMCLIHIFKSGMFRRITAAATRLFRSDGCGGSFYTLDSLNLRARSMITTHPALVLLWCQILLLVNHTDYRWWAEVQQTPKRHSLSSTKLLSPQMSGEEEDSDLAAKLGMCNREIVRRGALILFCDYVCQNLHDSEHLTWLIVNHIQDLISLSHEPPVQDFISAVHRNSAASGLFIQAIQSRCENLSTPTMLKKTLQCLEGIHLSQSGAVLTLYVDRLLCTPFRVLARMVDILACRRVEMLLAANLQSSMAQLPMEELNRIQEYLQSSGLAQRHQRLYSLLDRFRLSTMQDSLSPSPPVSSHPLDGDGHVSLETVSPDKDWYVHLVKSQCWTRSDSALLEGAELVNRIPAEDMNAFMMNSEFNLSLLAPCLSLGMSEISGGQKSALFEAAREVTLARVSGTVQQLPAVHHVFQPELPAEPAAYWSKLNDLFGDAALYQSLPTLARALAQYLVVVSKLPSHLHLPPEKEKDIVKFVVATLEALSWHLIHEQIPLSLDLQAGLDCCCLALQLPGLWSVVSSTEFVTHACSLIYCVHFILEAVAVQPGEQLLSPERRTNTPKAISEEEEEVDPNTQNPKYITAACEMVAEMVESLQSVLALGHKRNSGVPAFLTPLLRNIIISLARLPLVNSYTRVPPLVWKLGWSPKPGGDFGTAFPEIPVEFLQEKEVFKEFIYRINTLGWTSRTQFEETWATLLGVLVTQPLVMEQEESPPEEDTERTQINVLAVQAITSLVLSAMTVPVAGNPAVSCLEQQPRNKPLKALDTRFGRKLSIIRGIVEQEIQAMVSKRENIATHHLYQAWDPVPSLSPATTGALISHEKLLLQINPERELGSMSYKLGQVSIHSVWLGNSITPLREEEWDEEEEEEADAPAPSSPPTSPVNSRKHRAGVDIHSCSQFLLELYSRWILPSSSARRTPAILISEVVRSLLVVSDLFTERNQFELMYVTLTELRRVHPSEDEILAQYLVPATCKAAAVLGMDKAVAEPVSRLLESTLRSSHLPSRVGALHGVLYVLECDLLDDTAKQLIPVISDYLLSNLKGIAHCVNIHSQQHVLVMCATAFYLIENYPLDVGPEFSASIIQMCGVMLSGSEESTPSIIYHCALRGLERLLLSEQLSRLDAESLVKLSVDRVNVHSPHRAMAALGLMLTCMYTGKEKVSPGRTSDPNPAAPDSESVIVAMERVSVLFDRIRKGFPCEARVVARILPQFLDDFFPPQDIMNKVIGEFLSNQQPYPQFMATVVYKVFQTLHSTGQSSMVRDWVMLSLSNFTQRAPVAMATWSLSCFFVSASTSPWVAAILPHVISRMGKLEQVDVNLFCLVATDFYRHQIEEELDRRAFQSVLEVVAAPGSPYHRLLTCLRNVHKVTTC
Pf apPOL inh: Pf-apPOL DNA polymerase inhibition; Recombinant Pf-apPOL, molecular beacon fluorescence, 1.5 h; inhibition, % at 10 µM; 210,000 tested, 0.25% active; AID 1794808
The depositor's hits bear a star; i = inactive; nt = not tested or not shown. This is one part of a sample in which hits are shown more often than they occur. Cut-off read from the data, not from the text of the source: active = inhibition above about 50%; inactive = the rest.

SMILES	mHTT-CaM PPI inh	Pf apPOL inh
O=C(CSc1nc(-c2ccccc2)cc(-c2ccccc2)n1)N=C1NC(=O)CS1	61*	8
COc1ccc(C2=NN(C(=O)CN3CCN(C)CC3)C(c3cccc(F)c3)C2)cc1 (stereo not drawn)	54*	-1
O=C(O)COc1ccccc1C1OC2CCCCC2C2=CCCCC21 (stereo not drawn)	50*	-6
CCCC(=O)Nc1ccc(NC(=O)c2ccc(C)cc2)cc1	5	-4
Cc1ccc(C)c(N2CCN(C(=O)c3cc(C)n4nccc4n3)CC2)c1	-6	-3
O=C(Nc1cccc(F)c1)OCCCN1CCC2(CCC(c3ccccc3)CC2)C1 (stereo not drawn)	50*	-3
CC1(C)CC(CCNCc2ccccn2)(c2cccc(C(F)(F)F)c2)CCO1 (stereo not drawn)	9	-1
COc1cccc2c1Oc1ccccc1N=C2N1CCN(C(=O)C(C)C)CC1	33	2
C[C@H]1[C@@H](c2ccccc2)Oc2c(Cl)cccc2S(=O)(=O)N1Cc1cccc(Cl)c1	59*	-3
Cc1ccccc1NS(=O)(=O)c1ccc2[nH]cc(C(=O)N3CCCCCC3)c(=O)c2c1	26	-14
CCC1CN(C(=O)Nc2cc(C)ccc2OC)c2cc(C)ccc2O1 (stereo not drawn)	-4	2
CN(C)CCNC(=O)c1cc(Cl)ccc1Cl	-5	0
Cc1nc2cc(N3CC(C(=O)Nc4cccc(C)c4C)CC3=O)ccc2o1 (stereo not drawn)	-5	-4
CCOc1ccc(NC(=O)N2CCC3(CC2)Nc2cc(F)ccc2-n2cccc23)cc1	66*	1
CC(C)CC(=O)NCC#CCOc1ccc2c(c1)OCO2	4	-8
CN(c1nc2ccccn2c(=O)c1C=O)C1CCCCC1	0	nt
COc1ccc(OC)c(N2CCN(Cc3ccc(F)cc3)C(C)C2=O)c1 (stereo not drawn)	74*	4
CC(=O)c1cccc(NC(=O)C2CCCN(c3ncnc4c3nc3n4CCCCC3)C2)c1 (stereo not drawn)	8	1
COc1ccccc1C(=O)Nc1cccc(-c2nc3ncccc3o2)c1	58*	3
CCN(c1ccc(F)cc1)S(=O)(=O)c1ccc2[nH]cc(C(=O)NCC3CCCO3)c(=O)c2c1 (stereo not drawn)	24	-10
COc1ccc(-c2noc(C3CCN(CC(=O)NC4CCCCC4)CC3)n2)cc1	3	-2
CCC(=O)NC(c1ccc(Cl)cc1)c1cc(Cl)c2cccnc2c1O (stereo not drawn)	41	7
O=C(Nc1ccc(O)c2c(=O)cc(-c3ccccc3Cl)oc12)c1ccc(Br)cc1	21	-4
COc1cc(-c2c(C#N)c(N)n3c(nc4ccccc43)c2C#N)ccc1OCC#N	69*	0
O=[N+]([O-])c1ccc(N2CCN(Cc3ccccc3)CC2)cc1NC1CC1	27	-7
SMILES	mHTT-CaM PPI inh	Pf apPOL inh
Cc1ccc(NC(=O)C2C3C=CC(C3)C2C(=O)O)cc1[N+](=O)[O-] (stereo not drawn)	2	-5
FC(F)(F)c1ccc(CN2CCN(c3cnn4cnnc4c3)CC2)cc1	21	-8
COCCNC(=O)c1csc(NC(=O)Nc2ccc(F)cc2)n1	-16	-4
CCC(C)C(=O)N1CCc2[nH]nc(C(=O)N3CCCCC3)c2C1 (stereo not drawn)	-3	-4
Clc1cccc(CN2CCc3nc(N4CCN(c5ccccc5)CC4)ncc3C2)c1	25	2
CC1(C)Nc2ccccc2-c2c1ssc2=Nc1cccc(Cl)c1	69*	nt
O=[N+]([O-])/C=C/c1ccc(-c2ccc(Br)cc2)o1	51*	-3
O=[N+]([O-])c1ccc2c(c1)C1C=CCC1C(C1CC=CCC1)N2 (stereo not drawn)	39	nt
O=S(=O)(c1ccc(F)cc1)N1CCC(CN2CCCCC2)CC1	8	1
Cc1nc2c(C(=O)NCc3ccc(F)cc3)cnn2c(C)c1Cc1ccccc1F	8	-11
CC(C)(C)n1nc2c(c1NC(=O)/C=C/c1ccccc1)CSC2	98*	3
Cc1ccc(C(=O)Sc2nc(C)cc(C)n2)cc1	71*	0
COc1c(C(=O)N2CCN(c3ccccc3F)CC2)sc2cccc(F)c12	13	1
O=C(NCCc1ccc(Cl)cc1)C1CC(=O)N(C2CCCCCCC2)C1 (stereo not drawn)	11	-1
Cc1ccc(C2OCC3(CO2)SC(=O)NC3=O)cc1 (stereo not drawn)	-5	-4
O=C(NCC1CCN(C(=O)c2cc3ccccc3o2)CC1)C1CC(=O)N(c2ccccc2)C1 (stereo not drawn)	15	-11
COc1ccccc1C(=O)N1CCc2c(c(C(=O)NCc3ccccc3)nn2C)C1	36	-5
CCNc1cc(N2CCC(CCC(=O)NCc3cccs3)CC2)ncn1	6	-4
COc1ccccc1CC(=O)N1CCCC1c1cc(C)on1 (stereo not drawn)	-4	1
COc1cc(C)c(C)cc1S(=O)(=O)Nc1ccc(CC(=O)NCc2cccs2)cc1	0	21
COCCNC(=O)c1cnn2c(C(F)(F)F)cc(-c3ccc(Br)cc3)nc12	1	3
O=C(Cc1c(F)cccc1Cl)Nc1nnc(-c2ccsc2)o1	57*	8
CCCCCOc1ccc(NC(=O)CSc2cccc3cccnc23)cc1	83*	-2
CC1CCN(CC(O)COC2CCCC2)CC1 (stereo not drawn)	-1	-2
Cc1cccc2sc(NC(=O)c3coc(NC(=O)c4cccs4)n3)nc12	99*	-19
SMILES	mHTT-CaM PPI inh	Pf apPOL inh
Oc1oc(-c2ccccc2F)nc1C=Nc1cccc(Cl)c1	3	72*
CC(C)Cc1ccc(S(=O)(=O)n2cc([N+](=O)[O-])cn2)cc1	100*	-3
COc1ccc(Nc2nc(N)nc(CN3CCCCC3)n2)cc1	0	-4
COc1ccc(-c2nc(NCc3ccc(F)cc3)c3ccccc3n2)cc1OC	87*	-4
COc1ccc(/C=C2/C(=O)ON=C2C)cc1Br	14	-12
Cc1cccc(NC(=O)Cc2nc(-c3ccccc3)n[nH]2)c1C	5	-2
COc1ccc(NCC(O)Cn2c(C)c(C)c3ccccc32)cc1 (stereo not drawn)	57*	2
O=C(c1ccc(Br)cc1)c1ccc(N2CCOCC2)c([N+](=O)[O-])c1	12	0
Cc1cccc(C(=O)N2CCCC(COc3ccc(C(=O)N4CCOCC4)cc3)C2)c1 (stereo not drawn)	11	-5
CC1(C)CC2CC(C)(CN2C(=O)/C(=C/c2ccco2)NC(=O)c2ccc(Cl)cc2)C1 (stereo not drawn)	62*	0
COC(=O)Oc1c(Cl)cc2oc(=O)sc2c1[N+](=O)[O-]	81*	9
O=[N+]([O-])c1cc2c(cc1C=Nc1ccc(Nc3ccccc3)cc1)OCO2	85*	-1
Cc1ccccc1C(=O)Nc1ccccc1NC(=O)Nc1ccccc1C(F)(F)F	-9	-2
C1=C(c2ccc3c(c2)c2c4n3CCNC4CCC2)CCC1 (stereo not drawn)	55*	2
Cc1ccc(-n2cc(-c3ccccc3)c3c(NCC4CCCO4)ncnc32)cc1 (stereo not drawn)	56*	-11
